AmpC inh detg = qHTS Inhibitors of AmpC Beta-Lactamase (assay with detergent); P00811; AmpC hydrolysis of nitrocefin, absorbance 480 nm, 0.01% Triton; Potency, µM (series often up to 114 µM), hits mostly inhibitors; 370,000 tested, 0.041% active; AID 485294, 2010; further: nearly all actives have a fitted effect of over 25% in size
Target sequence (P00811 whole entry, looked up): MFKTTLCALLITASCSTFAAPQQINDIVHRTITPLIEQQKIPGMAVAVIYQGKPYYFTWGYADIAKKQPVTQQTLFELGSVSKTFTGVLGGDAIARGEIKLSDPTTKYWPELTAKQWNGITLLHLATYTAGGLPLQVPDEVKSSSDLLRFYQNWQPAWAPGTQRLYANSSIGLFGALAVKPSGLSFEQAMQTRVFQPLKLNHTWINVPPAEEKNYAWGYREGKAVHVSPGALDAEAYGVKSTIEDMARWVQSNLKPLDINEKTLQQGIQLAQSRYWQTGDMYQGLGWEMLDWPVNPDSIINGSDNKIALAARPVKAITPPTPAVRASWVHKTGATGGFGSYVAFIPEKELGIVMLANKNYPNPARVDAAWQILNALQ
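AmpC (5.3 nM in the dispensed reagent) in 20 mM phosphate pH 7.0 with 0.01% (detergent screen) or 0.0001% Triton X-100 was preincubated with compounds for 15 min at room temperature. Nitrocefin was then added from an 800 uM solution, and hydrolysis was followed at 480 nm.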
Shiga toxin inh = A qHTS for Small Molecule Inhibitors of Shiga Toxin. Vero cells, Shiga toxin protein synthesis inhibition reporter. 290,000 tested, 9.2% active. inhibition, % at 38.7 µM. AID 2315, 2010; in the data active means inhibition mostly above about 28%, no sharp cut-off; inactive means mostly below about 43%
CHX counter = Cycloheximide Counterscreen for Small Molecule Inhibitors of Shiga Toxin; cell reporter, cycloheximide protein synthesis inhibition counterscreen; 300,000 tested, 12% active; max response, %; in the data active means max response mostly above about 13%, no sharp cut-off; inactive means mostly below about 14%; further: read at 38.3 µM for the half of the compounds with a filed dose
AMA1-RON2 inh = qHTS for Inhibitors of AMA1-RON; Towards Development of Antimalarial Drug Lead: Primary Screen; AlphaScreen AMA1-biotinylated RON2 peptide binding; Plasmodium falciparum AMA1 (3D7) - RON2 peptide interaction; 360,000 tested, 0.2% active; Potency, µM (titrated, usually from 58.2 µM), hits mostly inhibitors; further: nearly all actives have a fitted effect of over 45% in size
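AMA1 (3D7) with his tag at 25 nM final met compounds first, then biotinylated RON2 peptide at 25 nM; detection used donor plus acceptor beads, 10 µg/mL apiece, read by AlphaScreen after 30 min at room temperature.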
AmpC no deterg = qHTS Inhibitors of AmpC Beta-Lactamase (assay without detergent); AmpC nitrocefin hydrolysis, absorbance 480 nm, 0.0001% Triton; AID 485341, 2010; 330,000 tested, 0.52% active; Potency, µM (top dose mostly 57.1 µM), most hits filed as inhibitors; further: nearly all actives have a fitted effect of over 20% in size
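20 mM phosphate pH 7.0 + 0.01% (detergent screen) or 0.0001% Triton X-100; 5.3 nM AmpC reagent; cpd preinc 15 min RT; nitrocefin (800 uM stock) to start; A480 q20 s × 4 min; Activity was normalised to no-enzyme and no-compound control wells.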
SARS PLpro yeast = qHTS of Yeast-based Assay for SARS-CoV PLP; 330,000 tested, 0.19% active; Potency, µM (highest dose often 32.9 µM), usual class: activators; AID 485353, 2010; S. cerevisiae expressing SARS-CoV PLpro, growth rescue; calls by dose curve; further: nearly all actives have a fitted effect of over 55% in size
Numbers stand for hits; i = inactive; ? = inconclusive; nt = no result given; + = active, no number; [ ] = remark or other dose. Shown is part of a subset that was picked to be rich in hits. Unless noted, the call rests on the fitted dose curve; in most records, active means well fitted curve in the direction sought with a large enough effect; inconclusive means small, poorly fitted or top-dose-only effect, or another doubt; inactive means no such curve, though single readings can be large; an effect the other way counts as inactive or inconclusive.

SMILES | AmpC inh detg | Shiga toxin inh | CHX counter | AMA1-RON2 inh | AmpC no deterg | SARS PLpro yeast
CC(C)C1CC(CCNCc2ccc(N(C)C)cc2)(c2ccccc2)CCO1 (centres undefined) | i | i | i | ? | i | i
O=C(CSc1cnc2ccccc2n1)NC1CCCC1 | i | i | i | i | i | i
CC(=O)c1cccc(NC(=O)c2ccco2)c1 | ? | i | i | i | i | i
Cc1ccsc1CNC1CCCCC1 | i | nt | i | i | i | i
CC(=O)N(c1ccc(Cl)cc1)c1cn(C(C)=O)c2ccccc12 | i | i | i | i | i | i
CC(C)(C)NC(=S)Nc1ccc(Nc2ccccc2)cc1 | i | 46 | 19 | i | i | i
CCCS(=O)(=O)N1CCC(Cc2ccc(OC)cc2)(C(=O)OCC)CC1 | ? | i | 20 | i | i | i
Nc1cc(N)nc(SCc2cccnc2)n1 | i | i | i | i | i | i
NC(=S)c1ncc(C(F)(F)F)cc1Cl | i | i | i | i | i | i
N#C/C(=C\c1cccc(O)c1)c1nc2ccccc2o1 | i | 85 | 59 | i | i | i
CCOC(=O)CSc1cc(CS(=O)(=O)c2ccccc2)nc(-c2ccccc2)n1 | i | i | i | i | i | i
Cc1cccnc1NC(=S)NCCc1ccccc1 | i | 70.2 | 37.4 | i | i | i
c1ccc(Cn2ncc3c(N4CCOCC4)ncnc32)cc1 | i | i | i | i | i | i
O=C(N1CCCCC1)C1(S(=O)(=O)c2ccccc2)CC=CC1 | ? | i | 17 | i | i | i
Cc1ccc(C2CC(c3ccc(C)cc3)n3nc(N)nc3N2)cc1 (centres undefined) | ? | i | i | i | 45µM | i
COc1ccc(C(=O)NC(CC(=O)O)c2cc([N+](=O)[O-])ccc2Cl)cc1 (centres undefined) | i | i | i | i | i | i
Nc1ccccc1C(=O)NNC(=O)C(=O)/C=C(\O)c1ccccc1 | i | 53 | 33 | i | i | i
Cn1c(=O)n(C)c2cc([N+](=O)[O-])c(N3CCN(C(=O)c4cccc(F)c4)CC3)cc21 | i | i | i | i | i | i
COc1ccc(CNCc2ccco2)cc1OCc1ccccc1 | i | 89.8 | 40.9 | i | i | i
CC(C)(C)C(=O)CSc1nccc(=O)[nH]1 | i | i | i | i | i | i
COc1cccc(/C=C2\N=C(c3cncc(Br)c3)OC2=O)c1 | i | i | 24.7 | i | i | ?
CC(=O)c1c(C)[nH]c(C(=O)Nc2cc(C)ccc2C)c1C | ? | i | i | i | i | i
COc1ccc(OC)c(Nc2c3ccccc3nc3ccccc23)c1 | i | i | i | 20µM | i | i
CCOc1ccc(OCc2ccc(C(=O)NCc3ccncc3)o2)cc1 | ? | i | 17 | i | i | i
CN(C)S(=O)(=O)c1ccc(N2CCCC2)c(C(=O)N2CCN(S(=O)(=O)c3cccc(F)c3)CC2)c1 | ? | nt | nt | i | i | i
SMILES | AmpC inh detg | Shiga toxin inh | CHX counter | AMA1-RON2 inh | AmpC no deterg | SARS PLpro yeast
COc1ccc(OC)c(NC(=O)Cn2c(=O)n(CC3CCCO3)c(=O)c3cc(OC)c(OC)cc32)c1 (centres undefined) | i | i | i | i | i | i
CC(C)(C)n1cnc2cc(NC(=O)c3cccs3)ccc21 | ? | 104 | 34 | i | i | i
CC(C)CC(=O)Nc1ccc(Oc2ccc3c(c2)C(=O)NC3=O)cc1 | i | i | i | i | i | i
O=C(O)/C=C/C(=O)Nc1ccc(Oc2ncnc3cc(Cl)ccc23)nc1 | i | 58 | 26 | i | i | i
CCOC(=O)CNC(=O)/C=C/c1ccc2c(c1)OCO2 | ? | i | 18.5 | i | i[11.4 µM] | i
O=C(CC(SCc1ccco1)c1ccc(O)cc1)c1cccs1 (centres undefined) | i | 115 | 37 | i | i | i
COC(=O)c1ccc2c(c1)SC1=C(CCCC1=O)N2 | i | + | 21 | ? | i | i
COc1c(OC(C)=O)ccc(/C=C/c2ccc3ccccc3n2)c1[N+](=O)[O-] | i | 99 | 29 | i | ? | i
CCCCCCOC(=O)Sc1nc2ccccc2o1 | i | 43 | 29 | i | i | i
CCN(CC)S(=O)(=O)c1cc(NC(=S)NC(=O)C2CCCC2)ccc1C | nt | nt | nt | i | i | i
COC(=O)c1ccc(COC(=O)CCS(=O)(=O)c2ccc(C)cc2)cc1 | i | i | i | i | i | i
O=C(NNC(=O)c1ccccc1Cl)c1cccs1 | i | 35 | i | i | i | i
Nc1nc(-c2ccc(Br)s2)c(Br)s1 | i | 63 | 38 | i | i | i
Cc1ccc(-c2cc(C(F)(F)F)n3ncc(-c4ccc(Cl)cc4)c3n2)cc1 | i | nt | nt | nt | nt | nt
O=C(/C=C/c1ccc([N+](=O)[O-])cc1)Nc1cccnc1 | i | 112 | 43 | i | i | i
O=C(CSc1ccccn1)c1ccc(F)cc1 | i | 58 | 34 | i | i | i
O=c1cc(CSc2nnc(COc3ccc(Cl)cc3)o2)c2ccccc2[nH]1 | i | i | i | i | i | i
CN(C)C=Nc1ccc2nn(-c3ccccc3)nc2c1 | ? | 93 | 43 | i | i | ?
CSc1nc2ccc(NC(=O)c3cc4ccccc4o3)cc2s1 | i | 70 | 30 | i | i | i
COc1ccc(C(=O)Nc2ccc3c(c2)C(=O)N(C)C3=O)cc1OC | i | 32.3 | 17.4 | i | i | i
Cc1c(C(=O)NCCc2ccc(S(N)(=O)=O)cc2)cccc1[N+](=O)[O-] | i | i | i | i | i | i
O=C1/C(=C/c2ccccc2[N+](=O)[O-])COc2ccccc21 | i | 155 | 76 | i | i[2.29 µM] | i
CC(C)c1ccc2oc3nc(N)c(C(=O)O)cc3c(=O)c2c1 | i | i | i | nt | i | i
CCOC(=O)c1cccc(NC(=O)c2ccc3c(c2)OCO3)c1 | i | 33.3 | 21.1 | i | i | i
CCC(C)c1ccc(NC(=O)CSc2nncn2N)cc1 (centres undefined) | i | i | i | i | i | i
CCn1nnc(NC(=O)c2cccc(-c3cc4ccccc4oc3=O)c2)n1 | ? | 73 | 40 | i | i | i

Source: PubChem BioAssay
